Bioassay records: PubChem, several laboratories
A selection: hits, their analogues and other compounds. The true share with any hit is near 2.6%.
CF NFkB block: cystic fibrosis NF-kB activation inhibition; KKLEB NF-kB-GFP reporter, PAF-induced, GFP fluorescence overnight; inhibition, % at 5 µM; hit rate 0.86% among 360,000;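 active = at least 50% inhibition at 5 µM, scaled per plate between neutral and stimulator controls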;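 note: PAF is a Pseudomonas aeruginosa culture filtrate used as stimulus; plate controls were PAF-stimulated DMSO wells for no effect and unstimulated DMSO wells for full effect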
TWEAK Fn14 block: TWEAK-Fn14 signaling inhibition | inhibition, % at 10 µM | hit rate 2% among 360,000 | TWEAK-stimulated Fn14 reporter cells, luciferase luminescence, 8 h; in the data active = inhibition above about 50%
LGR2 inh: Drosophila LGR2 receptor signaling inhibition; HEK293 LGR2, CRE-luciferase, bursicon-stimulated, 4 h; inhibition, % at 9.99 µM; hit rate 0.35% among 380,000; AID 720647;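 active = drop in luminescence signal, shown as inhibition above about 50% in the replicate tests, limit read from the data, passing the limit was not always enough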;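 note: agonist challenge used bursicon conditioned medium at about half maximal strength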
KKLEB cytotox: reduces viability of KKLEB cystic fibrosis airway cells; KKLEB CF airway cells viability, ATPlite luminescence, overnight; hits give low values; cells stimulated with P. aeruginosa culture filtrate; hit rate 0.36% among 360,000; activity change (cytotoxicity), % at 5 µM; AID 602141;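 active = corrected activity change at or below -50% at 5 µM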
EWS-Fli block: blocks EWS/Fli oncoprotein-driven transcription; A673 NR0B1-luciferase reporter, viability-normalised; inhibition, % at 12.6 µM; hit rate 0.67% among 350,000;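 active = mean inhibition of at least 50% after viability correction, with every replicate also passing that limit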;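 note: firefly luciferase signal divided by Alamar Blue viability fluorescence both relative to DMSO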
TROY signal inh: TROY signaling inhibition | Q293 LMP1-TROYcd NF-kB luciferase reporter, 4 h | inhibition, % at 10 µM | hit rate 0.98% among 360,000 | AID 1347056;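 active = compounds whose plate-normalised and pattern-corrected inhibition of the luciferase reporter signal at the single screening dose is 50% or more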
* marks the source's active call; other numbers are inactive results; · = no result shown.

SMILES | CF NFkB block | TWEAK Fn14 block | LGR2 inh | KKLEB cytotox | EWS-Fli block | TROY signal inh
O=c1c(-c2ccccc2)c(O)c2cccc3c2n1CCC3 | 12.2 | -3.4 | · | -22.6 | · | 17.6
O=C(c1ccc(Cl)cc1)c1cc([N+](=O)[O-])ccc1N1CCOCC1 | 35.6 | -14.4 | -18.5 | -9.5 | 59.2* | 11.3
C[C@@H]1CN([C@H](C)CO)S(=O)(=O)c2ccc(C3=CCCC3)cc2O[C@H]1CN(C)C(=O)CN(C)C | · | · | -2.0 | · | -3.0 | ·
COc1ccc(S(=O)(=O)Nc2cccc3c2O[C@@H](CN(C)C(=O)Nc2ccc4c(c2)OCO4)[C@H](C)CN([C@H](C)CO)C3=O)cc1 | · | · | -14.9 | · | -9.8 | ·
COc1ccc2c(/C=C/c3cc[n+](C)cc3)c[nH]c2c1 | -33.4 | 30.8 | 16.7 | 15.4 | 33.2 | 11.7
O=C(NC(=S)Nc1ccccc1N1CCCC1)c1ccccc1Br | -0.2 | 23.0 | 12.4 | 6.6 | 23.8 | 7.2
COc1ccc(S(=O)(=O)N(C)C[C@H]2Oc3c(NC(=O)Nc4cccc5ccccc45)cccc3C(=O)N([C@H](C)CO)C[C@H]2C)cc1 | · | · | -4.6 | · | 19.8 | ·
C[C@@H]1CCCCO[C@H](CN(C)Cc2ccccc2)[C@H](C)CN([C@@H](C)CO)C(=O)c2cc(NC(=O)Nc3ccccc3)ccc2O1 | · | · | 13.5 | · | -5.1 | ·
Cn1nc(-c2ccccn2)nc2c(=O)n(C)c(=O)nc1-2 | 99.5* | 102.2* | 102.5* | -99.2* | 37.4 | 57.0*
Cc1ccc(C)c(NC(=S)NC(NC(=O)Cc2cccc3ccccc23)C(Cl)(Cl)Cl)c1 (stereo not given) | 70.7* | 32.7 | · | -70.3* | · | 25.3
CNc1ccc(/C=C2\COc3ccccc3C2=O)cc1[N+](=O)[O-] | 35.3 | 5.9 | · | -24.6 | · | -67.1
CCOC(=O)c1nnc(-c2ccccc2)nc1Sc1ccccc1Cl | 31.4 | 56.7* | · | -6.2 | · | 33.9
Nc1ccccc1Nc1cccc(C(F)(F)F)c1 | 22.0 | 50.3* | 15.8 | -4.6 | 22.5 | 18.6
CC=Cc1ccc2n(c1=O)C[C@H]1[C@H](CO)[C@@H](C(=O)NCCc3ccncc3)N[C@@H]21 (mixture of isomers) | · | · | -0.2 | · | 2.2 | ·
O=C(Nc1cccc(Cl)c1)N1C[C@H]2[C@@H](c3ccccc31)[C@H](CO)N2C(=O)C1CCCC1 | · | · | -6.5 | · | 8.1 | ·
COc1ccc(NC(=O)N(C)C[C@@H]2OCCCC[C@H](C)Oc3ccc(NC(=O)Nc4ccc(F)cc4)cc3C(=O)N([C@H](C)CO)C[C@@H]2C)cc1 | · | · | 3.4 | · | -4.3 | ·
COCCn1c(C)cc(C(=O)COC(=O)c2cccnc2SC)c1C | -9.6 | 68.1* | 31.7 | -6.4 | -93.8 | 68.9*
Cc1cc(C(=O)N/N=C2\CCCC(=O)C2)c(C)n1-c1ccccc1 | 18.6 | 42.7 | -6.0 | -9.1 | · | 74.9*
Cc1ccc(C)c(Oc2cc(NC(=O)CCCn3nc(C)c([N+](=O)[O-])c3C)cc([N+](=O)[O-])c2)c1 | 9.5 | 73.5* | 26.6 | 0.4 | 15.2 | 44.1
O=C(C[C@H]1C[C@H]2c3cc(NC(=O)Nc4ccccc4)ccc3O[C@H]2[C@@H](CO)O1)NCC1CC1 | · | · | 6.8 | · | 0.5 | ·
Cc1n(CC(O)COC2CCCCC2)c2ccccc2[n+]1C (stereo not given) | -1.5 | 75.8* | · | 1.6 | · | ·
Cc1ccc(NC2=C/C(=N/S(=O)(=O)c3cccs3)c3ccccc3C2=O)cc1 | 80.0* | 93.5* | · | -70.0* | 24.5 | 59.5*
Cc1ccccc1OCC(=O)N/N=C/c1cccc(Oc2ccc([N+](=O)[O-])cc2[N+](=O)[O-])c1 | -29.8 | 63.1* | 10.3 | 1.3 | · | 30.1
COc1cc(NC(=O)c2cc(-c3ccccc3Cl)on2)cc(OC)c1OC | -8.3 | 24.5 | 13.5 | 5.6 | 61.6* | -2.4
C[C@@H]1CCCCO[C@H](CN(C)C(=O)C2CCCCC2)[C@H](C)CN([C@@H](C)CO)C(=O)c2cc(NC(=O)Nc3ccc4c(c3)OCO4)ccc2O1 | · | · | -1.8 | · | 10.8 | ·
SMILES | CF NFkB block | TWEAK Fn14 block | LGR2 inh | KKLEB cytotox | EWS-Fli block | TROY signal inh
C[C@@H]1CN([C@@H](C)CO)C(=O)c2cccc(NC(=O)Nc3ccc(C(F)(F)F)cc3)c2O[C@@H]1CN(C)C(=O)Nc1cccc2ccccc12 | · | · | 67.3* | · | 2.2 | ·
CC(C)(C)OC(=O)CC[C@@H](C(=O)NCCCCCCCCCCC(=O)N1CCN(C(=O)OC(C)(C)C)CC1)n1cc(CCCCCNC(=O)OC(C)(C)C)nn1 | -3.0 | 13.3 | 0.1 | 8.2 | -4.0 | -14.2
Cc1ccc(N2CC(C(=O)Nc3ccc4c(c3)OCCO4)CC2=O)cc1 (stereo not given) | -4.7 | 59.4* | -1.3 | -2.2 | 3.4 | 49.7
Cc1onc(-c2ccccc2)c1C(=O)OCCOc1ccccc1F | -4.1 | 9.1 | -8.1 | -4.4 | -7.3 | -3.4
CN1CCN(c2ncnc3c2cnn3-c2ccc(Cl)cc2)CC1 | -3.8 | 75.9* | 5.5 | -9.1 | 24.1 | 80.3*
C[C@H](CO)N1C[C@H](C)[C@H](CN(C)Cc2ccc(Oc3ccccc3)cc2)Oc2c(NS(C)(=O)=O)cccc2C1=O | · | · | -32.4 | · | -1.8 | ·
